In PubChem BioAssay (Tox21):
Several values for one entry are separate records, joined by “and”; a condition that tells them apart may be missing. Equal values may be shown once. Inconclusive results are not listed. Some structures have more than one record in an assay (separate samples or runs), and their calls can disagree. Activity calls are given as the source filed them. Unless noted, calls follow the shape of the dose curve; as a rule, active = well fitted curve in the direction sought with a large enough effect in the repeat runs; inconclusive = weak or mixed curves; inactive = no such curve, though single readings can be large; an effect the other way counts as inactive or inconclusive.

Columns and labels:
[1] = qHTS assay to identify aromatase inhibitors - cell viability counter screen (AID 743084);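 also: cells stimulated with testosterone during compound exposure; nearly all actives have a fitted effect of over 55% in size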
[2] = molecular target: Aryl hydrocarbon receptor (Homo sapiens) (UniProt P35869); test: qHTS assay to identify small molecule that activate the aryl hydrocarbon receptor (AhR) signaling pathway (AID 743085); also: nearly all actives have a fitted effect of over 15% in size; also: potency is read from the fitted curve at half-maximal effect;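 as to activation: HG2L7.5c1 human HepG2 liver cells with stably integrated DRE-driven firefly reporter; series mostly up to about 70 µM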
Aryl hydrocarbon receptor (Homo sapiens), sequence (P35869 whole entry, looked up): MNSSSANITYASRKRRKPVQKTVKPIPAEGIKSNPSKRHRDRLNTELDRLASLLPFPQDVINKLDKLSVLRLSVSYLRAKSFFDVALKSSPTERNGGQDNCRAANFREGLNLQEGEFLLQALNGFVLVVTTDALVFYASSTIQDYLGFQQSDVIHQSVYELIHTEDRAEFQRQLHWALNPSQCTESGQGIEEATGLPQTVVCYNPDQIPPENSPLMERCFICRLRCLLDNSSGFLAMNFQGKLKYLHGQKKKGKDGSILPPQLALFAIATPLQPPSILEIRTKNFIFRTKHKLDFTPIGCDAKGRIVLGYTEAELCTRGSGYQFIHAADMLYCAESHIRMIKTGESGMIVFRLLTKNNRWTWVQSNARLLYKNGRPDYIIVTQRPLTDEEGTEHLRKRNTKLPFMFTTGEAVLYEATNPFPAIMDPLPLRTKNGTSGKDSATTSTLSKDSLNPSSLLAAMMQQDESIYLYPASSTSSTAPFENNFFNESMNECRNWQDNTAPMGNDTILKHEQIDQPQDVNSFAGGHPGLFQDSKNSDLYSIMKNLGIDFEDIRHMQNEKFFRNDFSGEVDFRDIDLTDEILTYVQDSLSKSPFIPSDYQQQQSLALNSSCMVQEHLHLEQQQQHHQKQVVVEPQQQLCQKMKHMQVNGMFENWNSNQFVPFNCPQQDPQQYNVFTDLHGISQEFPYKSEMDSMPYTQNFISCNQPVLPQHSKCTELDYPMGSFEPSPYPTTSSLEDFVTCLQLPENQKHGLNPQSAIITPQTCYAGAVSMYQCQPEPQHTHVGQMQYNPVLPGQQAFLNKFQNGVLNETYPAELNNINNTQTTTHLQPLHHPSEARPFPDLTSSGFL
How it was run: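 Luminescence (ONE-Glo) from a dioxin-responsive-element luciferase reporter in HG2L7.5c1 HepG2 cells after 24 hr compound exposure at 37C; viability measured by CellTiter-Fluor fluorescence beforehand.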

[3] = qHTS assay to identify small molecule that activate the aryl hydrocarbon receptor (AhR) signaling pathway - cell viability counter screen (AID 743086);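 also: HepG2 liver cells carrying the AhR DRE luciferase reporter; series mostly up to about 70 µM; nearly all actives have a fitted effect of over 45% in size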
How it was run: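 Cytotoxicity counter screen: CellTiter-Fluor signal (30 min, 37 C) in 4000 HepG2 cells/well carrying the DRE-luciferase reporter, following 24 h compound exposure at 37 C.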

[4] = molecular target: Peroxisome proliferator-activated receptor gamma (Homo sapiens) (UniProt P37231); test: qHTS assay to identify small molecule agonists of the peroxisome proliferator-activated receptor gamma (PPARg) signaling pathway (AID 743094; active = well fitted activation curve with a large enough effect in the signal ratio in the repeat runs, not every such curve was filed as active; the % refers to the signal ratio)
Peroxisome proliferator-activated receptor gamma (Homo sapiens), sequence (P37231 whole entry, looked up): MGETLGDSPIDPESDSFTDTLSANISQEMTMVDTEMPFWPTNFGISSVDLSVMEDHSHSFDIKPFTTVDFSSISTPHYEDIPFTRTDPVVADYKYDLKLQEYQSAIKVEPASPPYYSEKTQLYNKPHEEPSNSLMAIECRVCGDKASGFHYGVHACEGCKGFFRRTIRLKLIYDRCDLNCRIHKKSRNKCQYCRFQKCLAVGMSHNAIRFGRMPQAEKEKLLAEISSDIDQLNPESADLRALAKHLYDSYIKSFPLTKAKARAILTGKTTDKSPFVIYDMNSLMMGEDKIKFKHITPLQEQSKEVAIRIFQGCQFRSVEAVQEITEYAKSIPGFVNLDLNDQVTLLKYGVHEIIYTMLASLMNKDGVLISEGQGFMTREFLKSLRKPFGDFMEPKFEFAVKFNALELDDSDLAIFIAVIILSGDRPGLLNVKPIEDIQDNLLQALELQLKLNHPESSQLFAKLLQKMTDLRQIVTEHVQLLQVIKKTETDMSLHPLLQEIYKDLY
How it was run: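 Agonism was assessed in a beta-lactamase reporter system, HEK293H cells with a stably integrated UAS-bla construct under PPARg control; the 17 h treatment at 37C preceded a 1 h room-temperature FRET substrate read.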

[5] = molecular target: Peroxisome proliferator-activated receptor gamma (Homo sapiens) (UniProt P37231); test: qHTS assay to identify small molecule antagonists of the peroxisome proliferator-activated receptor gamma (PPARg) signaling pathway (AID 743191; calls by dose curve; also: series mostly up to about 63 µM; nearly all actives have a fitted effect of over 30% in size)
How it was run: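 Beta-lactamase reporter under UAS control in HEK293H PPARg-bla cells; compound treatment 17 h at 37C. Read-out: fluorescence intensity after 1 h room-temperature incubation with LiveBLAzer B/G FRET substrate.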

[6] = qHTS assay to identify small molecule antagonists of the peroxisome proliferator-activated receptor gamma (PPARg) signaling pathway - cell viability counter screen (AID 743194); also: nearly all actives have a fitted effect of over 55% in size
How it was run: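 Viability was measured as CellTiter-Glo luminescence in GeneBLAzer PPARg UAS-bla HEK293H cells. These cells had been exposed 17 h at 37 C to compounds together with rosiglitazone at 50 nM final, with the beta-lactamase readout taken in the same wells.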

[7] = qHTS assay for small molecule agonists of the antioxidant response element (ARE) signaling pathway (AID 743202; active = well fitted activation curve with a large enough effect in the signal ratio in the repeat runs, not every such curve was filed as active; the % refers to the signal ratio)
How it was run: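 Beta-lactamase reporter activity, read as fluorescence intensity, reflects ARE/Nrf2 pathway induction in HepG2 cells after 16 h compound exposure at 37 C; substrate loading was 2 h at room temperature.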

[8] = qHTS assay for small molecule agonists of the antioxidant response element (ARE) signaling pathway - cell viability counter screen (AID 743203; calls by dose curve; also: nearly all actives have a fitted effect of over 55% in size)
How it was run: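 ATP content via CellTiter-Glo luminescence served as the viability measure. Cells: ARE-bla HepG2, 2,000 per well. Exposure: 16 hrs, 37C/5% CO2.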

[9] = qHTS assay for small molecule activators of the heat shock response signaling pathway - cell viability counter screen (AID 743209); also: nearly all actives have a fitted effect of over 50% in size
How it was run: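 Compounds dissolved in DMSO were added to overnight-plated HSE-bla HeLa cells and left 5 h at 37 C. Cell viability was quantified by luminescence using CellTiter-Glo.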

[10] = qHTS assay for small molecule activators of the heat shock response signaling pathway (AID 743210; active = well fitted activation curve with a large enough effect in the signal ratio in the repeat runs, with a control signal flat, not every such curve was filed as active; the % refers to the signal ratio;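 also: HeLa cells with beta-lactamase reporter driven by heat shock elements; series mostly up to about 63 µM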)
How it was run: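 Fluorescence from a cleaved B/G FRET substrate (2.5 h, room temp) reports HSE-driven beta-lactamase in HeLa cells treated 5 h at 37 C with DMSO-dissolved compounds.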

[11] = qHTS assay to identify small molecule agonists of the peroxisome proliferator-activated receptor delta (PPARd) signaling pathway - cell viability counter screen (AID 743211); also: nearly all actives have a fitted effect of over 55% in size
How it was run: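 Viability was measured as CellTiter-Glo luminescence (30 min, room temperature) in the same wells as the beta-lactamase readout. GeneBLAzer PPARd UAS-bla HEK293H cells received compound after 5 h plating and were incubated 17 h at 37 C.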

[12] = molecular target: Peroxisome proliferator-activated receptor delta (Homo sapiens) (UniProt Q03181); test: qHTS assay to identify small molecule agonists of the peroxisome proliferator-activated receptor delta (PPARd) signaling pathway (AID 743212; calls by dose curve)
Peroxisome proliferator-activated receptor delta (Homo sapiens), sequence (Q03181 whole entry, looked up): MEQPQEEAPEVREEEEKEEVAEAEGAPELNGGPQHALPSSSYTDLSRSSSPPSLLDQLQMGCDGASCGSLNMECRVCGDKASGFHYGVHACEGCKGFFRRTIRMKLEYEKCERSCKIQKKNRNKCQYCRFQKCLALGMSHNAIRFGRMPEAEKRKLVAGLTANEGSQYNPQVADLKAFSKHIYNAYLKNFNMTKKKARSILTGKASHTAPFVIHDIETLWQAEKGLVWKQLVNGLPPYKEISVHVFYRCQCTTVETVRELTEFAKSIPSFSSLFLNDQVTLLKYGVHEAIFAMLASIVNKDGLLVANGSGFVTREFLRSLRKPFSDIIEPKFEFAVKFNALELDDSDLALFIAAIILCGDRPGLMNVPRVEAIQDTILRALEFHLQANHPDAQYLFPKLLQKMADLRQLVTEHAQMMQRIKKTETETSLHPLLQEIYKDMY
How it was run: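 Steps: seed PPARd-bla HEK293H cells; incubate 5 h, 37 C, 5% CO2; add compounds in DMSO; incubate, 37 C; add LiveBLAzer B/G FRET substrate; hold 2 h at room temperature; measure fluorescence.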

[13] = molecular target: Peroxisome proliferator-activated receptor delta (Homo sapiens) (UniProt Q03181); test: qHTS assay to identify small molecule antagonists of the peroxisome proliferator-activated receptor delta (PPARd) signaling pathway (AID 743215; active = well fitted inhibition curve with a large enough effect in the signal ratio in the repeat runs, not every such curve was filed as active; the % refers to the signal ratio;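 also: cells stimulated with agonist L165041 at 300 nM final during compound exposure; series mostly up to about 62 µM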)
How it was run: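 Here, a reporter line (HEK293H, beta-lactamase under a UAS) measures PPARd signaling. Compounds are tested against agonist L165041 at 300 nM final concentration over 17 h at 37 C, with fluorescence read after substrate.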

[14] = molecular target: Bile acid receptor (Homo sapiens) (UniProt Q96RI1); test: qHTS assay to identify small molecule antagonists of the farnesoid-X-receptor (FXR) signaling pathway (AID 743217; active = well fitted inhibition curve with a large enough effect in the signal ratio in the repeat runs, not every such curve was filed as active; the % refers to the signal ratio)
Bile acid receptor (Homo sapiens), sequence (Q96RI1 whole entry, looked up): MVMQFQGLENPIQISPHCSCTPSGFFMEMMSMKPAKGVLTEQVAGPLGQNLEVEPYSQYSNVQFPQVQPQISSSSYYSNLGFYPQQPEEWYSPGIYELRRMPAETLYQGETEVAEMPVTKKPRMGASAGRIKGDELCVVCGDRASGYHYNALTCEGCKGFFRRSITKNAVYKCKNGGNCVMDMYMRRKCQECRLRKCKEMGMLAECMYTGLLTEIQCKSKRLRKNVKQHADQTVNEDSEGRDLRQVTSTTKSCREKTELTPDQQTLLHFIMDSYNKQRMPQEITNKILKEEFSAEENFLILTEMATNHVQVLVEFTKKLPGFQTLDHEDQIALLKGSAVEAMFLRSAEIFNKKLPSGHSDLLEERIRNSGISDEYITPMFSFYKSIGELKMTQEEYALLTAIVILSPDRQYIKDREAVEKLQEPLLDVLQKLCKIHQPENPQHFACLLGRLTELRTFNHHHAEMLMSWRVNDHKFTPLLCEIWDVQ
How it was run: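 Test compounds are pin-transferred onto FXR-bla HEK 293T cells, then chenodeoxycholic acid is added at 50 uM final. After 16 h at 37 °C, LiveBLAzer B/G substrate is applied for 2 h at room temperature and fluorescence read.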

[15] = qHTS assay to identify small molecule agonists of the farnesoid-X-receptor (FXR) signaling pathway - cell viability counter screen (AID 743218); also: nearly all actives have a fitted effect of over 45% in size
How it was run: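 Quantitative HTS counter screen measuring ATP-based viability via CellTiter-Glo luminescence in HEK 293T cells carrying a UAS-driven beta-lactamase reporter, after 16 h compound exposure at 37 C.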

[16] = qHTS assay to identify small molecule antagonists of the farnesoid-X-receptor (FXR) signaling pathway - cell viability counter screen (AID 743221; active = well fitted cell-killing curve with a large enough effect in the repeat runs, not every such curve was filed as active; also: nearly all actives have a fitted effect of over 50% in size)
How it was run: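 Cytotoxicity counter screen run in the FXR-bla reporter wells: HEK 293T cells exposed to compound with 50 uM (final) chenodeoxycholic acid for 16 h, 37 C, then viability measured by CellTiter-Glo luminescence after 30 min, room temperature.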

[17] = molecular target: Vitamin D3 receptor (Homo sapiens) (UniProt P11473); test: qHTS assay to identify small molecule agonists of the vitamin D receptor (VDR) signaling pathway (AID 743222; calls by dose curve)
Vitamin D3 receptor (Homo sapiens), sequence (P11473 whole entry, looked up): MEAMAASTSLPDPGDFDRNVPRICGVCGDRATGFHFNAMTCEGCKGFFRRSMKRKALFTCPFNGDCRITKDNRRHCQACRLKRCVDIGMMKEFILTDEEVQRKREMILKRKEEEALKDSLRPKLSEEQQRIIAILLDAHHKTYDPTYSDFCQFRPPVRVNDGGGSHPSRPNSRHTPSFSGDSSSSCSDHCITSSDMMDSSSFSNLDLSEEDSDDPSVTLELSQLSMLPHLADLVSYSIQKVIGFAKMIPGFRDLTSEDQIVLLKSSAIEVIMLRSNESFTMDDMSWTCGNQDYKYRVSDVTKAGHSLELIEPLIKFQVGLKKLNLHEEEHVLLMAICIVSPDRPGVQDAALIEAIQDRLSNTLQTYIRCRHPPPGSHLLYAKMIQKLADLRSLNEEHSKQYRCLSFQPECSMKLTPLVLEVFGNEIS
How it was run: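 Tox21 cell reporter format: VDR-bla line, 16 h compound exposure in 5% CO2 at 37C, then fluorescence intensity after 2 h with LiveBLAzer B/G FRET substrate.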

[18] = molecular target: Vitamin D3 receptor (Homo sapiens) (UniProt P11473); test: qHTS assay to identify small molecule antagonists of the vitamin D receptor (VDR) signaling pathway (AID 743223; active = well fitted inhibition curve with a large enough effect in the signal ratio in the repeat runs, not every such curve was filed as active; the % refers to the signal ratio)
How it was run: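 Antagonist mode: compound added to VDR-bla cells alongside agonist 1alpha,25-dihydroxyvitamin D3 (3 nM final), incubation 16 h at 37C. Read-out is LiveBLAzer FRET fluorescence, 2 h at room temperature.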

[19] = qHTS assay to identify small molecule antagonists of the peroxisome proliferator-activated receptor delta (PPARd) signaling pathway - cell viability counter screen (AID 743213); also: nearly all actives have a fitted effect of over 50% in size
How it was run: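 PPARd-bla HEK293H cells (3000/well) got compound plus 300 nM L165041 agonist for 17 h at 37 C. Viability in the same wells came from CellTiter-Glo luminescence after 30 min at room temperature.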

[20] = molecular target: Bile acid receptor (Homo sapiens) (UniProt Q96RI1); test: qHTS assay to identify small molecule agonists of the farnesoid-X-receptor (FXR) signaling pathway (AID 743220; active = well fitted activation curve with a large enough effect in the signal ratio in the repeat runs, not every such curve was filed as active; the % refers to the signal ratio)
How it was run: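 FXR-UAS-bla HEK 293T cells carrying a UAS-driven beta-lactamase reporter were plated for 5 h at 37C/5% CO2, then exposed to DMSO-dissolved Tox21 10K compounds for 16 h at 37C. A LiveBLAzer B/G FRET substrate was loaded for 2 h at room temperature before fluorescence reading.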

Measured: Potency

O=C(O)CC(C(=O)O)C(CC(=O)O)C(=O)O (stereo not drawn)
not listed: [19] | [20]
inactive: all other assays above

O=c1[nH]nnc2ccccc12
not listed: [19] | [20]
inactive: all other assays above

CCCCCCCC(=O)OC
not listed: [14] | [20]
inactive: all other assays above

O=C=NCCCCCCN=C=O
not listed: [7] | [15] | [19] | [20]
inactive: all other assays above

CCC(O)OCCCOC (stereo not drawn)
not listed: [7] | [14] | [16] | [19] | [20]
inactive: all other assays above

COc1ccc(NC(C)=O)cc1N
not listed: [7] | [14] | [17] | [18] | [20]
inactive: all other assays above

CCc1cccc(C)c1N
not listed: [7] | [14] | [20]
inactive: all other assays above

O=[N+]([O-])c1ccc(/C=C/c2ccc([N+](=O)[O-])cc2S(=O)(=O)O)c(S(=O)(=O)O)c1
not listed: [7] | [12] | [13] | [14] | [19] | [20]
inactive: all other assays above

CSCCC=O
not listed: [7] | [10] | [15] | [20]
inactive: all other assays above

OC[C@H]1O[C@@](CO)(O[C@H]2O[C@H](CO)[C@@H](O)[C@H](O)[C@H]2O)[C@@H](O)[C@@H]1O
not listed: [7] | [17] | [18] | [19] | [20]
inactive: all other assays above

Cc1ccc(N(C)C)cc1
inactive and 68.6 µM (active): [2]
not listed: [10] | [14] | [15] | [19] | [20]
inactive: all other assays above

O=C(OCCOCCOC(=O)c1ccccc1)c1ccccc1
not listed: [7] | [15] | [16]
inactive: all other assays above

CC(=O)CC(=O)Nc1ccccc1C
not listed: [12] | [13] | [14] | [16] | [19] | [20]
inactive: all other assays above

C[Si](O[Si](C)(C)C)O[Si](C)(C)C
not listed: [7] | [15] | [16] | [19] | [20]
inactive: all other assays above

c1ccc2scnc2c1
inactive and 19.3 µM (active): [2]
not listed: [7] | [13] | [14] | [15] | [20]
inactive: all other assays above

C=C(C)C(=O)O[C@H]1C[C@@H]2CC[C@@]1(C)C2(C)C
not listed: [7] | [14] | [19] | [20]
inactive: all other assays above

OCC(CO)(CBr)CBr
not listed: [7] | [17] | [18] | [20]
inactive: all other assays above

CCOC(=O)NNc1nncc2ccccc12
not listed: [7] | [15]
inactive: all other assays above
